# HT1080NT lethal: qHTS for induction of synthetic lethality in tumor cells producing 2HG: qHTS for the HT-1080-NT fibrosarcoma cell line; Potency, µM (series often up to 46.1 µM), inactives show top-dose activity, negative = less viability, hits mostly cytotoxic; HT-1080-NT fibrosarcoma viability, CellTiter-Glo ATP luminescence, 48 h; 1.6% of 360,000 active; AID 686970, 2013;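 also: NT is the 2HG producing partner of a matched IDH1 knockdown line; potency is read from the fitted curve at half-maximal effect; 0% = DMSO-treated cells and -100% = media-only wells without cells; nearly all actives have a fitted effect of over 55% in size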
#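 HT-1080-NT; 750 cells/well; 5% FBS RPMI; 48 h compound, 37 degrees C; CellTiter-Glo luminescence; curve fitting and curve-class assignment.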
# IL-1B inflam inh: qHTS for Inhibitors of Inflammasome Signaling: IL-1-beta AlphaLISA Primary Screen; THP-1 LPS/ATP IL-1B secretion, AlphaLISA, 16 h; hits give low values; activity change, % at 57.5 µM; 4.7% of 360,000 active; AID 743279, 2014; in the data active = activity change below about -50%; inconclusive = mostly about -30% to -49%
#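 THP-1 cells pretreated 1 hr with compounds (up to 57.5 uM final), then stimulated with LPS (250 ng/mL final) plus ATP (1.25 mM final); secreted IL-1B measured by AlphaLISA after 16 hr, decreased signal indicating inhibition.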
# KB-V1 cytotox: qHTS assay for MDR1-selective chemotherapeutics: Primary screen using the drug-selected MDR subline cells KB-V1; AID 1347076, 2019; Potency, µM (highest dose often 46.1 µM), most hits filed as cytotoxic; 3.4% of 400,000 active; KB-V1 MDR cells viability, CellTiter-Glo, 72 h; also: potency is read from the fitted curve at half-maximal effect; nearly all actives have a fitted effect of over 60% in size
#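 Readout: CellTiter-Glo luminescence, 10 min after addition. Cells: KB-V1 MDR subline, 72 h at 37 degrees C with compound. Analysis: corrected, normalized data fitted to concentration-effect curves.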
# KB-3-1 cytotox: qHTS assay for MDR1-selective chemotherapeutics: Primary screen using the parental adenocarcinoma cell KB-3-1 | AID 1347075, 2019 | Potency, µM (highest dose often 46.1 µM), hits mostly cytotoxic | 1.4% of 400,000 active | KB-3-1 viability, CellTiter-Glo ATP luminescence, 72 h; also: potency is read from the fitted curve at half-maximal effect; nearly all actives have a fitted effect of over 60% in size
#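 Multi-concentration cytotoxicity screen in KB-3-1 cells grown in DMEM lacking phenol red with 10% FBS. After 72 h at 37 °C with compound, ATP-dependent luminescence was recorded.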
# HT1080 IDH1KD tx: qHTS for induction of synthetic lethality in tumor cells producing 2HG: qHTS for the HT-1080-IDH1KD cell line; HT-1080 IDH1 knockdown viability, ATP luminescence, 48 h; Potency, µM (top dose mostly 46.1 µM), without a hit: at the top dose activity, negative = toxicity, usual class: cytotoxic; 2% of 360,000 active; AID 686971, 2013;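 also: potency is read from the fitted curve at half-maximal effect; 0% = DMSO wells and -100% = cell-free medium wells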
#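 CellTiter-Glo luminescence after 48 h compound exposure at 37 degrees C of IDH1-knockdown HT-1080 cells in 5% FBS RPMI. %Activity scaled between DMSO wells and cell-free media wells, with curves fitted and assigned curve classes.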
# Numbers without * were called inactive; i = inactive; ? = inconclusive; . = not tested or not shown. This is a sample that favours compounds with a hit; in the whole collection about 8.8% have one here. Unless noted, calls follow the shape of the dose curve; as a rule, active = well fitted curve in the direction sought with a large enough effect; inconclusive = small, poorly fitted or top-dose-only effect, or another doubt; inactive = no such curve, though single readings can be large; an effect the other way counts as inactive or inconclusive. Unless noted, % is scaled to controls: 0 for no effect and ±100 for the full control effect.
SMILES,HT1080NT lethal,IL-1B inflam inh,KB-V1 cytotox,KB-3-1 cytotox,HT1080 IDH1KD tx
CCC(C)NCCC(=O)Nc1ccc(Cl)c(S(=O)(=O)Nc2ccc(Cl)cc2)c1 (stereo not drawn),?,-51*,i,i,15µM*
O=C1NCCCN1C1OC(CO)C(O)C1O (stereo not drawn),1%,9,i,i,15%
CCCCC(=O)Nc1nn(CC(C)C)c2nc3ccccc3cc12,-13%,16,16µM*,i,-16%
CCOC(=O)c1c(Nc2cccc(C)c2)nnc(-c2ccccc2)c1-c1ccccc1,.,.,?,16µM*,.
Cc1ccc(Nc2nc(N)c([N+](=O)[O-])c(N3CCC(C)CC3)n2)cc1C,10%,-80*,23µM*,?,3%
COc1ccc(Nc2nc(-c3cc4cccc(OC)c4oc3=O)cs2)cc1,-9%,12,i,i,-5%
Cc1ccc(S(=O)(=O)N(C)C)cc1NC(=S)NC12CC3CC(CC(C3)C1)C2,-21%,-20,i,i,-24%
CCOc1ccc(OCCC(=O)OCC(=O)N2CCN(S(=O)(=O)c3ccc(Cl)cc3)CC2)cc1,?,-85*,i,i,?
COCCn1c(N)c(C(=O)NCC2CCCO2)c2nc3ccccc3nc21 (stereo not drawn),-12%,-18,?,i,-9%
COc1ccc2c(-c3ccccc3)cc(SCC(=O)NC(N)=O)nc2c1,-1%,17,i,i,-1%
O=C(NNC(=O)c1c(O)c2ccccc2[nH]c1=O)c1ccccc1,5%,0,i,?,2%
O=C(COC(=O)Cc1c(F)cccc1Cl)NNC(=O)c1ccccc1,0%,2,i,i,5%
COCCCN1C(=O)C(CC(=O)NC(c2ccccc2)c2ccccc2)CC(C(=O)N2CCOCC2)=C1C (stereo not drawn),14%,8,i,i,12%
CCCCN(CCCC)Cc1ccc(C(=O)NNC(=O)Nc2ccc(Cl)cc2)o1,-28%,-57*,i,i,-20%
COc1cccc(-c2sc3ccc(OC)cc3c2-c2ccc(OCCN(C)C)cc2)c1,?,-62*,?,?,?
COc1ccc(N2CCN(C(=O)CSc3nc4[nH]ncc4c(=O)n3-c3cccc4ccccc34)CC2)cc1,-23%,-51*,?,i,-13%
O=c1c2ccccc2oc2cc(-c3ccc4[nH]ccc4c3)ccc12,?,35,i,?,3.7µM*
O=C(Nc1ccc2c(c1)OCO2)c1cccc(F)c1,6%,-23,i,i,2%
COc1ccc(OCc2nc3ccccc3n2Cc2ccc(C(C)(C)C)cc2)cc1,.,.,i,i,.
O=C(Nc1ccc(F)cc1)NC1(C(=O)NCc2ccc3c(c2)OCO3)CCCCC1,9%,-10,16µM*,i,1%
O=C(C[N+]12CN3CN(CN(C3)C1)C2)c1ccc(I)cc1,.,.,i,i,.
Cn1nc(C(=O)OCC(=O)Nc2sccc2C(N)=O)c2ccccc2c1=O,11%,16,i,i,16%
O=C(NCc1ccccc1)c1cc(=O)[nH]c2ccccc12,1%,-20,i,i,-5%
COc1ccc(-n2cc(-c3ccccc3)c3c(N4CCOCC4)ncnc32)cc1,?,-146*,16µM*,i,?
Cc1ccc(C)c(C(=O)C[n+]2cccc(Br)c2)c1,.,.,i,?,.
COc1ccccc1NCC(O)Cn1c2ccccc2c2ccccc21 (stereo not drawn),-29%,-7,i,i,?
Cc1nnc(SCC(=O)Nc2cc(-c3cc(C)c(C)cc3C)nn2-c2ccccc2)s1,-13%,-11,?,?,-22%
CCN1CCN(c2c(/C=C3\SC(=S)N(Cc4ccco4)C3=O)c(C)c(C#N)c(=O)n2C)CC1,16µM*,123,?,i,?

# Bioassay records (PubChem)
